# From PubChem BioAssay (EPA / NIEHS)
# Results filed as inconclusive are left out. Activity calls are given as the source filed them. Rule for the calls, unless noted: active = hit-call score of the fitted dose curve at least 0.9, where 1 is the maximum; inactive = score below 0.9.
# Tests used:
# [1] = target: Myc proto-oncogene protein (Homo sapiens) (UniProt P01106); assay: ATG_Myc_CIS: Attagene CIS-FACTORIAL HepG2 Assay for human Myelocytomatosis (Myc) Proto-Oncogene Transcription Factor (AID 2282990); details: HepG2, Attagene cis-reporter transcription factor activity; actives raise or lower the signal
# Summary of the method: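 HepG2 cells transiently transfected with multiple cis-promoter-driven reporter transcription units, so endogenous TF activity is read. After 24 h compound exposure, reporter mRNA was quantified by RT-PCR, 6-FAM labelling, HpaI digestion and capillary electrophoresis; bidirectional fit versus DMSO.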
# [2] = ATG_NRF2_ARE_CIS: Attagene CIS-FACTORIAL HepG2 Assay for human Nuclear Factor Erythroid 2 Related Factor 2 (NFR2) response to Antioxidant Response Elements (ARE) (AID 2282992); details: HepG2 Attagene ARE/NRF2 reporter, transcription factor activity; actives raise or lower the signal;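 for AC50: reporter mRNA level measured by RT-PCR and capillary electrophoresis fluorescence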
# Summary of the method: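 Readout: reporter mRNA quantified by RT-PCR plus FAM-labelled primer extension, HpaI digestion and capillary electrophoresis, 24 h after dosing transfected HepG2 cells. Gain or loss of signal is fitted bidirectionally against DMSO baseline.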
# [3] = ATG_Oct_MLP_CIS: Attagene CIS-FACTORIAL HepG2 Assay for human Octamer-Binding Transcription Factor (Oct) (AID 2282993); details: HepG2 Attagene cis-factorial Oct reporter, mRNA; actives raise or lower the signal
# Summary of the method: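 Transient MRTU transfection of HepG2 → 24 h compound treatment → RNA isolation, reverse transcription, PCR → 6-FAM primer extension, HpaI digest → capillary electrophoresis. Activity fitted both directions against DMSO.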
# [4] = target: human Peroxisome Proliferator-activated Receptor alpha (PPARa), PPARA (gene 5465) (UniProt Q07869); assay: ATG_PPARa_TRANS: Attagene TRANS-FACTORIAL HepG2 Assay for human Peroxisome Proliferator-activated Receptor alpha (PPARa) (AID 2283001; active = hit-call score of the fitted dose curve at least 0.9, where 1 is the maximum)
# Summary of the method: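 Cells (HepG2) are transfected with multiple reporter transcription units, exposed to chemical for 24 h, then total RNA is reverse-transcribed and amplified. Labelled products are quantified by capillary electrophoresis; induction is referenced to DMSO.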
# [5] = target: human Peroxisome Proliferator-activated Receptor delta (PPARd), PPARD (gene 5467) (UniProt Q03181); assay: ATG_PPARd_TRANS: Attagene TRANS-FACTORIAL HepG2 Assay for human Peroxisome Proliferator-activated Receptor delta (PPARd) (AID 2283002; active = hit-call score of the fitted dose curve at least 0.9, where 1 is the maximum)
# Summary of the method: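 HepG2 cells transiently transfected with multiplexed GAL4-UAS reporter units and exogenous chimeric NR-Gal4 proteins; 24 h compound exposure. Reporter mRNA measured by RT-PCR, 6-FAM labelling, HpaI digestion and capillary electrophoresis; gain of signal versus DMSO.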
# [6] = target: Peroxisome proliferator-activated receptor gamma (Homo sapiens) (UniProt P37231); assay: ATG_PPARg_TRANS: Attagene TRANS-FACTORIAL HepG2 Assay for human Peroxisome Proliferator-activated Receptor-gamma (PPARg) (AID 2283007; active = hit-call score of the fitted dose curve at least 0.9, where 1 is the maximum)
# Summary of the method: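 Chimeric NR-Gal4 transactivation is measured in transiently transfected HepG2 cells by reporter mRNA induction at 24 h. Detection uses RT-PCR with fluorescent labelling and capillary electrophoresis; DMSO defines baseline.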
# [7] = target: Nuclear receptor subfamily 1 group I member 2 (Homo sapiens) (UniProt O75469); assay: ATG_PXR_TRANS: Attagene TRANS-FACTORIAL HepG2 Assay for human Pregnane X Receptor (PXR) (AID 2283008; active = hit-call score of the fitted dose curve at least 0.9, where 1 is the maximum)
# Summary of the method: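 Trans-factorial format: exogenous NR-Gal4 fusion activity, not endogenous factor, in transfected human HepG2 liver cells. After 24 h dosing, RNA isolated, reverse-transcribed, amplified and resolved by capillary electrophoresis; induction scored versus DMSO.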
# [8] = target: Cellular tumor antigen p53 (Homo sapiens) (UniProt P04637); assay: ATG_p53_CIS: Attagene CIS-FACTORIAL HepG2 Assay for human p53 Transcription Factor (AID 2282994); details: HepG2 p53 cis-element reporter, Attagene mRNA; actives raise or lower the signal
# Summary of the method: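 Read-out: reporter mRNA by RT-PCR plus capillary electrophoresis with fluorescence detection. Human HepG2 liver cells carried transfected multi-reporter cis-element constructs, dosed 24 h. Gain or loss of signal fitted bidirectionally against DMSO control.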
# [9] = target: human Retinoic Acid Receptor beta (RARb), RARB (gene 5915) (UniProt P10826); assay: ATG_RARb_TRANS: Attagene TRANS-FACTORIAL HepG2 Assay for human Retinoic Acid Receptor beta (AID 2283004; active = hit-call score of the fitted dose curve at least 0.9, where 1 is the maximum)
# Summary of the method: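 Induction of reporter mRNA from a chimeric RARb-Gal4 construct was measured by RT-PCR, FAM labelling, HpaI digestion and capillary electrophoresis. Measurements followed 24 h compound treatment of transiently transfected human HepG2 liver cells, with DMSO as baseline.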
# [10] = target: Retinoic acid receptor alpha (Homo sapiens) (UniProt P10276); assay: ATG_RARa_TRANS: Attagene TRANS-FACTORIAL HepG2 Assay for human Retinoic Acid Receptor alpha (RARa) (AID 2283005; active = hit-call score of the fitted dose curve at least 0.9, where 1 is the maximum)
# Summary of the method: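 HepG2 cells transiently transfected with multiple reporter units expressing chimeric RARα-GAL4 fusion, with GAL4-UAS-driven reporters. After 24 h compound exposure, reporter mRNA induction quantified by RT-PCR and capillary electrophoresis with fluorescent labeling; gain-of-signal fitted relative to DMSO control.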
# [11] = target: human Retinoic Acid Receptor gamma (RARg), RARG (gene 5916) (UniProt P13631); assay: ATG_RARg_TRANS: Attagene TRANS-FACTORIAL HepG2 Assay for human Retinoic Acid Receptor gamma (RARg) (AID 2283009; active = hit-call score of the fitted dose curve at least 0.9, where 1 is the maximum)
# Summary of the method: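 TRANS format measured activity of exogenous NR-GAL4 fusion (RARg) in transfected HepG2 liver cells after 24 h dosing. Induced reporter RNA was detected by RT-PCR/capillary electrophoresis fluorescence, analysed in the positive direction against DMSO.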
# [12] = target: human RAR-related Orphan Receptor gamma (RORg), RORC (gene 6097) (UniProt P51449); assay: ATG_RORg_TRANS: Attagene TRANS-FACTORIAL HepG2 Assay for human RAR-related Orphan Receptor gamma (RORg) (AID 2283011; active = hit-call score of the fitted dose curve at least 0.9, where 1 is the maximum)
# Summary of the method: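 Reporter transcripts from a transfected RORg-GAL4 chimera in HepG2 cells were quantified 24 h after dosing by RT-PCR, 6-FAM labelling, HpaI digestion and capillary electrophoresis; increases over DMSO baseline were fitted.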
# [13] = target: human RAR-related Orphan Receptor beta (RORb), RORB (gene 6096) (UniProt Q92753); assay: ATG_RORb_TRANS: Attagene TRANS-FACTORIAL HepG2 Assay for human RAR-related Orphan Receptor beta (RORb) (AID 2283010; active = hit-call score of the fitted dose curve at least 0.9, where 1 is the maximum)
# Summary of the method: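 Transfect HepG2 with multiple GAL4-UAS reporter transcription units; dose chemicals for 24 h; isolate RNA, reverse-transcribe and PCR-amplify reporter sequences; label, digest and resolve fragments by capillary electrophoresis; fit increases relative to DMSO.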
# [14] = BSK_3C_TissueFactor: BioMAP Diversity Plus: 3C Assay for Tissue Factor Biomarker Activity (AID 2282997); details: BioMAP 3C HUVEC, tissue factor biomarker readout; actives raise or lower the signal
# Summary of the method: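 Tissue factor on primary human umbilical vein endothelium was read by ELISA 24 h after dosing, gain or loss relative to DMSO. Cytotoxicity ran alongside via SRB (0.1%, TCA-fixed, 560 nm).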
# [15] = BSK_3C_uPAR: BioMAP Diversity Plus: 3C Assay for Urokinase-type plasminogen activator receptor (uPAR) Biomarker Activity (AID 2282998); details: BioMAP 3C HUVEC, uPAR biomarker ELISA; actives raise or lower the signal
# Summary of the method: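 ELISA readout of uPAR on human vascular endothelium (umbilical vein primary cells), taken 24 h after chemical dosing. Increases and decreases are both fitted relative to DMSO vehicle.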
# [16] = BSK_3C_VCAM1: BioMAP Diversity Plus: 3C Assay for Vascular cell adhesion molecule 1 (VCAM1) Biomarker Activity (AID 2282999); details: BioMAP 3C HUVEC, VCAM1 ELISA, cytokine-stimulated; actives raise or lower the signal
# Summary of the method: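 Vascular primary endothelium (human umbilical vein) was exposed to chemicals and assayed 24 h later. VCAM-1 levels came from ELISA, with DMSO serving as baseline for bidirectional fitting.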
# [17] = BSK_4H_Eotaxin3: BioMAP Diversity Plus: 4H Assay for Eotaxin 3 Biomarker Activity (AID 2283000); details: primary human endothelial cells (HUVEC); actives raise or lower the signal
# Summary of the method: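 Human umbilical vein endothelial cells (BSK_4H system) dosed with test chemical; Eotaxin-3 (CCL26) measured by ELISA 24 h after dosing. Bidirectional curve fitting relative to DMSO negative control as baseline.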
# [18] = read-out: Intercellular Adhesion Molecule 1 (ICAM1), ICAM1 (gene 3383); assay: BSK_3C_ICAM1: BioMAP Diversity Plus: 3C Assay for Intercellular Adhesion Molecule 1 (ICAM1) Biomarker Activity (AID 2283003); details: primary human endothelial cells (HUVEC); actives raise or lower the signal
# Summary of the method: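 Chemicals are dosed onto primary human umbilical vein endothelium (3C system). After 24 h, ICAM-1 is measured by ELISA, and responses are fitted bidirectionally relative to DMSO.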
# [19] = BSK_3C_Proliferation: Cell Proliferation Assessment in the BioMAP Diversity Plus: 3C Assay (AID 2283006); details: primary human endothelial cells (HUVEC);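 note: potency may reflect either rise or fall in cell number versus DMSO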
# Summary of the method: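 Cells (human umbilical vein endothelial, sub-confluent) receive test chemical; after 48 h they are fixed in 10% trichloroacetic acid, stained with 0.1% SRB and read at 560 nm. Activity is referenced to DMSO, fitting increases and decreases.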
# Sequence of Peroxisome proliferator-activated receptor gamma (Homo sapiens) (P37231 whole entry, looked up, the tested form may be a part): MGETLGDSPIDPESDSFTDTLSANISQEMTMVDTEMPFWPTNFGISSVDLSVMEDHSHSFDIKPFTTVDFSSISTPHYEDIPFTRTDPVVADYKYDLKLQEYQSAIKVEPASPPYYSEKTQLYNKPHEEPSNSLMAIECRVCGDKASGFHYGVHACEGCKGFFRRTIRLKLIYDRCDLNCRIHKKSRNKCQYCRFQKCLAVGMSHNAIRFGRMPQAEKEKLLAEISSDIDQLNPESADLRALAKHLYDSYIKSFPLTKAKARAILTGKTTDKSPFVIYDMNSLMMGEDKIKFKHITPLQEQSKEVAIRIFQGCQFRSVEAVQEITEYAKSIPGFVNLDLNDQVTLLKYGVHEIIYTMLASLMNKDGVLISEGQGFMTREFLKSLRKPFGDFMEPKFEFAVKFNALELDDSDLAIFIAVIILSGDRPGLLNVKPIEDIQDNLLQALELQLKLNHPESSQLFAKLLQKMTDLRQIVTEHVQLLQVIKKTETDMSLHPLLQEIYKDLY
# Sequence of Nuclear receptor subfamily 1 group I member 2 (Homo sapiens) (O75469 whole entry, looked up, the tested form may be a part): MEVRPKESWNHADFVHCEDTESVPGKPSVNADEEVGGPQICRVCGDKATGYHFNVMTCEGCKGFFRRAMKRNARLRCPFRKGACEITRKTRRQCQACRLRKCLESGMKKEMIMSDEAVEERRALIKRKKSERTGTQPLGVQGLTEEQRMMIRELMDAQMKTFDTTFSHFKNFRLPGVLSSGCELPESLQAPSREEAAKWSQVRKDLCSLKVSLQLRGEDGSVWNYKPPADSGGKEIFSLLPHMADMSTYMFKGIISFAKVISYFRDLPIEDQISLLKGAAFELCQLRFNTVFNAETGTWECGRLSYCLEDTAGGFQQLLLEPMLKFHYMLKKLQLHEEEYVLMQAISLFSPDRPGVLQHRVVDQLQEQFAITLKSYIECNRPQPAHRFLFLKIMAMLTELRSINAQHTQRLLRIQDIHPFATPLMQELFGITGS
# Sequence of human RAR-related Orphan Receptor gamma (RORg), RORC (gene 6097) (P51449 whole entry, looked up, the tested form may be a part): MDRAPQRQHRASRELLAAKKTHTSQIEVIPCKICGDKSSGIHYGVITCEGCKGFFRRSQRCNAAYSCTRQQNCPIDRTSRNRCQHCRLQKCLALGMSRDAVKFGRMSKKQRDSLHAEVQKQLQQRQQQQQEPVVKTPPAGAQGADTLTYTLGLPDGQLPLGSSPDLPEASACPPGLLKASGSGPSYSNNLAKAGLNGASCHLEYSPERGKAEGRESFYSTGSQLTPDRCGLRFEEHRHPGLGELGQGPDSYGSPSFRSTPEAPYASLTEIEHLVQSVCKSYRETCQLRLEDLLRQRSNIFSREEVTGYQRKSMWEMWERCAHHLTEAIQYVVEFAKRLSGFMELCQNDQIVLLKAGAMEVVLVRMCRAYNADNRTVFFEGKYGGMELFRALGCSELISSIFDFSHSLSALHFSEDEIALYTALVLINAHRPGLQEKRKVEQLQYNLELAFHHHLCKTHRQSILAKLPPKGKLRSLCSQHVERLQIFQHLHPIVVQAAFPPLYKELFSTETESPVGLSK
# Sequence of human Peroxisome Proliferator-activated Receptor delta (PPARd), PPARD (gene 5467) (Q03181 whole entry, looked up, the tested form may be a part): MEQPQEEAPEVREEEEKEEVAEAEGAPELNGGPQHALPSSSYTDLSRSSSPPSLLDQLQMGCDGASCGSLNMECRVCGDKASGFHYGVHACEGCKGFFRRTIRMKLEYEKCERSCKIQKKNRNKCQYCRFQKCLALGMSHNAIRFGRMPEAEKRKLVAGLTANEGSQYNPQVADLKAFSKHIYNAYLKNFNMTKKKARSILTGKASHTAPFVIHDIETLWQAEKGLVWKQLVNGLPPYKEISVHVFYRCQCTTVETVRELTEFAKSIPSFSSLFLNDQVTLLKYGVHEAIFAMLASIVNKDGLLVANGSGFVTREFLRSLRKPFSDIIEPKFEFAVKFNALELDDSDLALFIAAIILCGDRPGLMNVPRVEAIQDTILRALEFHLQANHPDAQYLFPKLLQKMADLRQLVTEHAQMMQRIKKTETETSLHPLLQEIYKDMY
# Sequence of human Peroxisome Proliferator-activated Receptor alpha (PPARa), PPARA (gene 5465) (Q07869 whole entry, looked up): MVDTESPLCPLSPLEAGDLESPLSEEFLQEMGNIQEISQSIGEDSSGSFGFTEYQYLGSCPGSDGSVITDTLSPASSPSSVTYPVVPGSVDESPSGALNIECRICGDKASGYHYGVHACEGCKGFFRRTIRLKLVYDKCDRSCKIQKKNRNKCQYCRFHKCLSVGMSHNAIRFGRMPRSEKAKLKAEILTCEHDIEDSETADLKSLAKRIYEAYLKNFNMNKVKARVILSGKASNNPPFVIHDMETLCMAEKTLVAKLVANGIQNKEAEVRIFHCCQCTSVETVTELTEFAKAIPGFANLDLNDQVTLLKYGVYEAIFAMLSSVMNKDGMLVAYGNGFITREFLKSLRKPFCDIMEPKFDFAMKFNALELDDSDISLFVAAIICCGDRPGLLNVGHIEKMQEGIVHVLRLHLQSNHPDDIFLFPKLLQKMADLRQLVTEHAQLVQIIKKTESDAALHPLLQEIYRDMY
# Sequence of Cellular tumor antigen p53 (Homo sapiens) (P04637 whole entry, looked up): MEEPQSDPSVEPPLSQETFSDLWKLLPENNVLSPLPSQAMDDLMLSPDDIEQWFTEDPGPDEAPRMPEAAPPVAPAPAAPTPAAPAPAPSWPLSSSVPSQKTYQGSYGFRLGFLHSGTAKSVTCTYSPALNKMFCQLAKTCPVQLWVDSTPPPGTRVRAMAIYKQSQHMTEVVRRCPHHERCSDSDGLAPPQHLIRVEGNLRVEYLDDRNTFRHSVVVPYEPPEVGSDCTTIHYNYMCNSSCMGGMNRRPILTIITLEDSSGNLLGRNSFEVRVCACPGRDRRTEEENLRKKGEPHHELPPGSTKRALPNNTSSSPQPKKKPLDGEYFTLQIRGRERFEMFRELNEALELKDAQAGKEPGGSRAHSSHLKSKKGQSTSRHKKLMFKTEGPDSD
# Sequence of Myc proto-oncogene protein (Homo sapiens) (P01106 whole entry, looked up): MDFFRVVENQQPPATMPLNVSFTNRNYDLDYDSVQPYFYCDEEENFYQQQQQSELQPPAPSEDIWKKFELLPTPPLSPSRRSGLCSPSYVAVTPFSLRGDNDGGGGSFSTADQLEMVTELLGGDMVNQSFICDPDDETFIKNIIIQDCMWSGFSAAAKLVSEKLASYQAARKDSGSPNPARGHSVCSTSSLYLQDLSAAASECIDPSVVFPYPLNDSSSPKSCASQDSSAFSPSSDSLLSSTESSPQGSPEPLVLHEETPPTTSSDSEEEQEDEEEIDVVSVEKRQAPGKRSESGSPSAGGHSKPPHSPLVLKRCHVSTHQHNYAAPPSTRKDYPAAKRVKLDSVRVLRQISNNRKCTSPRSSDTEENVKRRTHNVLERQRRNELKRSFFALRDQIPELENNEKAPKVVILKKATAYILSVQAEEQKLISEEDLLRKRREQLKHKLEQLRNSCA
# Sequence of human RAR-related Orphan Receptor beta (RORb), RORB (gene 6096) (Q92753 whole entry, looked up, the tested form may be a part): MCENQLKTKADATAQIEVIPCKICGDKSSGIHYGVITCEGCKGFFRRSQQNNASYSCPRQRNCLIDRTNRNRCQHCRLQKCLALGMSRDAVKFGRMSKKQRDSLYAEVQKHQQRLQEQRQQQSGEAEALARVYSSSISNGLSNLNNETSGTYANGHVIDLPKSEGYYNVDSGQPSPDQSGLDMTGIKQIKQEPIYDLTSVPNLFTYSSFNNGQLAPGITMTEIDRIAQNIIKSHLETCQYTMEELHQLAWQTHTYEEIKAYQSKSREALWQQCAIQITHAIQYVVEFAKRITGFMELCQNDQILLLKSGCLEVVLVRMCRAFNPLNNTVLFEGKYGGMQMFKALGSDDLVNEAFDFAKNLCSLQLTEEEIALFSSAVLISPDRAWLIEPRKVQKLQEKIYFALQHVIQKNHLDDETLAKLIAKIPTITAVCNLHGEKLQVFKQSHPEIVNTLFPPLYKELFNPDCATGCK
# Sequence of human Retinoic Acid Receptor beta (RARb), RARB (gene 5915) (P10826 whole entry, looked up, the tested form may be a part): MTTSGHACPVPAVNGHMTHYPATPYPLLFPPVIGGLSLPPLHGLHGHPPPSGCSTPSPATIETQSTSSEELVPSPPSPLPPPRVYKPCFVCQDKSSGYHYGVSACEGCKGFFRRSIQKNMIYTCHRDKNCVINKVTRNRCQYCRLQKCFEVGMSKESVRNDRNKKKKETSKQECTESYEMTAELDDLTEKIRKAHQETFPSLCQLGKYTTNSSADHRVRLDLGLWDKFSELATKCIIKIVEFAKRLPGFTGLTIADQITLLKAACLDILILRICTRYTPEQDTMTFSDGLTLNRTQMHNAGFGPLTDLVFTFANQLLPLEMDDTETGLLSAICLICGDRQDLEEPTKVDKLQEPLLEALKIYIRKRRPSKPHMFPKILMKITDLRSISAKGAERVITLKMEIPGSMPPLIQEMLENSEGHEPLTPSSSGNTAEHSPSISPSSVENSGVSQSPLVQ
# Sequence of human Retinoic Acid Receptor gamma (RARg), RARG (gene 5916) (P13631 whole entry, looked up, the tested form may be a part): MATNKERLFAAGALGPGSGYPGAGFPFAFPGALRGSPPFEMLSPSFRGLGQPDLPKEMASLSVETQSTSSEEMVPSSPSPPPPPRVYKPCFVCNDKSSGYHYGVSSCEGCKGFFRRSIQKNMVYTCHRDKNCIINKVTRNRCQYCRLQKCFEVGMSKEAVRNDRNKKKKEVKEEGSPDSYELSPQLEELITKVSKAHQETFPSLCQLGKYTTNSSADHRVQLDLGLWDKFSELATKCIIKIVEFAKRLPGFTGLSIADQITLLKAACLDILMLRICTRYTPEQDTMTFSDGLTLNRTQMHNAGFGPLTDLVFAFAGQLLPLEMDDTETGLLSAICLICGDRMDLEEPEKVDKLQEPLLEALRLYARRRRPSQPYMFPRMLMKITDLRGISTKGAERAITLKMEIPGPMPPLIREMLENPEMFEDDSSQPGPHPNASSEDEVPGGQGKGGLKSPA
smiles,measurement,setting,value
COC(=O)Nc1ccc(Cl)c(Cl)c1,outcome,[1],inactive
same,AC50,[2],100 µM (active)
same,outcome,[3],inactive
same,outcome,[4],inactive
same,outcome,[5],inactive
same,AC50,[6],27.4 µM (active)
same,outcome,[7],inactive
CCCCCCOC(=O)CCC,outcome,[1],inactive
same,outcome,[2],inactive
same,outcome,[8],inactive
same,outcome,[9],inactive
same,outcome,[10],inactive
same,AC50,[7],15.1 µM (active)
same,outcome,[11],inactive
OC[C@H]1O[C@@H](Oc2ccc(O)cc2)[C@H](O)[C@@H](O)[C@@H]1O,outcome,[1],inactive
same,outcome,[2],inactive
same,outcome,[3],inactive
same,outcome,[5],inactive
same,outcome,[7],inactive
CCCCC1(COC(=O)CCC(=O)O)C(=O)N(c2ccccc2)N(c2ccccc2)C1=O,outcome,[1],inactive
same,outcome,[2],inactive
same,outcome,[3],inactive
same,outcome,[8],inactive
same,outcome,[6],inactive
same,AC50,[7],28 µM (active)
same,outcome,[12],inactive
CS(=O)(=O)c1ccc(Cl)cc1,outcome,[1],inactive
same,outcome,[2],inactive
same,outcome,[3],inactive
same,outcome,[5],inactive
same,outcome,[7],inactive
same,outcome,[13],inactive
same,outcome,[12],inactive
CCOc1ccc(NC(=O)CC(C)=O)cc1,outcome,[1],inactive
same,outcome,[2],inactive
same,outcome,[3],inactive
same,outcome,[4],inactive
same,outcome,[9],inactive
same,outcome,[7],inactive
same,outcome,[12],inactive
CCCC(=O)c1ccccc1,outcome,[1],inactive
same,outcome,[2],inactive
same,outcome,[3],inactive
same,outcome,[8],inactive
same,outcome,[6],inactive
same,outcome,[7],inactive
same,outcome,[13],inactive
same,outcome,[12],inactive
c1ccc(CCc2ccccc2)cc1,outcome,[1],inactive
same,AC50,[2],149 µM (active)
same,outcome,[3],inactive
same,AC50,[14],14.5 µM (active)
same,AC50,[15],36.7 µM (active)
same,AC50,[16],29.8 µM (active)
same,AC50,[17],30.7 µM (active)
same,outcome,[4],inactive
same,outcome,[5],inactive
same,AC50,[18],30.9 µM (active)
same,AC50,[19],22.7 µM (active)
same,outcome,[6],inactive
same,AC50,[7],31.6 µM (active)
CCCC(=O)C(CC)Sc1ccoc1C (configuration not stated),outcome,[1],inactive
same,AC50,[2],27.7 µM (active)
same,outcome,[3],inactive
same,outcome,[8],inactive
same,AC50,[6],33.6 µM (active)
same,AC50,[7],9.72 µM (active)
